# Bioassay records as filed in PubChem.
# D2 ag-1 – Beta-Arrestin HTS for Positive Allosteric Modulators of the Human D2 Dopamine Receptor: Agonists. AID 624465, 2012. DiscoveRx PathHunter D2 beta-arrestin, luminescence, 90 min; 100% = 57 uM dopamine signal. 360,000 compounds, 0.084% hits. activation, % (test concentration not listed); in the data active = activation above about 40%
# Target sequence (P14416 whole entry, looked up): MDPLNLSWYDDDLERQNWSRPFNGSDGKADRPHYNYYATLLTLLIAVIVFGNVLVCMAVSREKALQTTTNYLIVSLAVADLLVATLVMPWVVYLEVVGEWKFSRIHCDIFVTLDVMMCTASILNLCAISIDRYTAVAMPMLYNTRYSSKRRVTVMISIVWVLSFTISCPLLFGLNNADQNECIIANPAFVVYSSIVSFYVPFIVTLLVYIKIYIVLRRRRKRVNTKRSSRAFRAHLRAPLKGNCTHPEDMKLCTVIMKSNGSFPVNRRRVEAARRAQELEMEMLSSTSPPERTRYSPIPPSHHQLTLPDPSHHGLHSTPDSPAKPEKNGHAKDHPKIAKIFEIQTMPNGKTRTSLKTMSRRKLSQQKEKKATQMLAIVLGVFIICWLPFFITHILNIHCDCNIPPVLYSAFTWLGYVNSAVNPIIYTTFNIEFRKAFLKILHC
#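 DiscoveRx PathHunter D2 beta-arrestin cells (2,100/well) attached overnight, then compound-stimulated 90 min at 37 C in HBSS/10 mM HEPES/0.1% Tween-20 buffer; beta-galactosidase complementation read by luminescence after 1 h at ambient temperature. Dopamine 57 uM final (EC100) as control.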
# D2 PAM-1 – Beta-Arrestin HTS for Positive Allosteric Modulators of the Human D2 Dopamine Receptor: Potentiators; potentiation, % (test concentration not listed); 360,000 compounds, 0.23% hits; D(2) dopamine receptor (Homo sapiens), P14416; DiscoveRx D2 beta-arrestin cells, luminescence, 90 min; 100% = 57 uM dopamine signal; in the data active = potentiation above about 50%
#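 PathHunter beta-arrestin assay in DiscoveRx D2 cells. Compounds were added with an EC20 of dopamine (50 nM final) for 90 min at 37 deg C. Luminescence was read 1 h after detection reagent, with 57 uM dopamine as the EC100 control.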
# D2 ag-2 – HTS Assay for Allosteric Agonists of the Human D2 Dopamine Receptor: Primary Screen for Agonists. HEK293 T-REx D2 cells, calcium flux agonist mode. activation, % at 2 µM. 340,000 compounds, 0.53% hits;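 active = activation over 3 SD above normal in the single-dose calcium agonist read, cut at about 30% in these data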; note: 0% is about no effect
#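 Tetracycline-induced HEK293 T-REx cells with force-coupled D2 receptor, plated overnight at 30 C, loaded with no-wash calcium dye. After a 10 s baseline, compound was pin-added and calcium flux read kinetically for 180 s; calcium rises flagged agonists.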
# D2 PAM-2 – HTS Assay for Positive Allosteric Modulators of the Human D2 Dopamine Receptor: Primary Screen for Potentiators | HEK293 T-REx D2, calcium flux, EC20 dopamine potentiation | potentiation, % at 10 µM | 340,000 compounds, 0.34% hits | AID 485347, 2010;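 active = potentiation over 3 SD above the plate norm, cut at about 30% in these data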; note: 0% is about no effect
#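 Potentiation of an EC20 dopamine calcium response measured kinetically over 180 s, after a preceding 180 s compound-only read flagging agonists. Cells: inducible Hek293 Trex D2 line, 4000/well, cultured overnight at 30 C before dye loading.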
# D2 antag – HTS Assay for Allosteric Antagonists of the Human D2 Dopamine Receptor: Primary Screen for Antagonists. inhibition, % at 10 µM. D(2) dopamine receptor (Homo sapiens), P14416. HEK293 TREx D2 cells, calcium flux, dopamine EC80. AID 485344, 2010. 340,000 compounds, 2% hits; in the data active = inhibition above about 30%; inactive = below that, where a call was filed; note: 0% is about no effect
#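 Dopamine at EC80 is the agonist stimulus; test compounds precede it by 180 s. Calcium flux read kinetically in a force-coupled, inducible HEK293 T-REx D2 cell line.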
# Active calls of the source: *; ? = inconclusive; . = no result given; ! = not active in a repeat. Compounds with a hit are over-represented: about 2.4% of the library has one in this group of screens.
SMILES,D2 ag-1,D2 PAM-1,D2 ag-2,D2 PAM-2,D2 antag
COc1ccc(CN(C)C(=O)CNC(=O)c2cccs2)c(OC)c1,7.8,0.1,-0.5,-2.3,-0.8
O=C(NCCN1CCN(C(=O)c2ccc(F)cc2)CC1)c1ccc(F)cc1,-0.5,-12.4,-0.5,-27.6,64.0*
O=C(CN1CCN(c2ccccc2O)CC1)NC(c1ccccc1)c1ccccc1,-3.0,-32.9,-0.9,-24.0,64.1*
O=C1Cc2cc(CCN3CCN(c4nsc5ccccc45)CC3)c(Cl)cc2N1,.,.,-0.3,-25.2,84.1*
COc1ccc(NC(=O)NCCCN2CCc3ccccc3C2)cc1,3.8,-9.5,1.3,-34.2,42.9*
Cc1cccc(NS(=O)(=O)c2ccc3c(c2)OCC(C(=O)N2CCCC2)O3)c1C (configuration not stated),.,.,0.1,11.9,.
CN(C)CC/C=C1\c2ccccc2Sc2ccc(Cl)cc21,-3.1,-24.9,1.5,-29.1,84.8*
COc1ccc(/C(N)=N/OC(=O)c2cccc([N+](=O)[O-])c2C)cc1OC,?,93.2*,1.0,10.6,8.1
CCc1ccc(CN(C)C(=O)c2cc(S(=O)(=O)N3CCOCC3)ccc2N2CCCC2)cc1,5.5,-13.5,0.7,1.5,-9.9
Cc1cc(=O)n(Cc2ccc(F)cc2Cl)c2c1c(C)nn2C,.,.,3.2,-6.0,.
Cc1cc(C)nc(SCc2ccc(C(=O)N/N=C/c3cccc(O)c3O)cc2)n1,11.1,59.4*,1.8,21.7,-44.6
CCOc1ccc(NC(=O)c2c(NC(=O)c3ccccc3Br)sc3c2CCC(C)C3)cc1 (configuration not stated),.,.,-0.8,1.0,.
COc1cc(/C=N\NC(=O)c2ccc(C)nc2)ccc1OC(=O)c1ccco1,1.2,2.8,-0.1,-9.6,34.4*
COc1ccc(N2CCN(C(=O)CCNS(=O)(=O)c3ccc(Br)s3)CC2)cc1,-0.6,-5.7,0.5,86.0*,3.1
CCOC(=O)c1cc2c(=O)n3ccccc3nc2n(Cc2ccco2)c1=NC(=O)c1c(F)cccc1Cl,.,.,.,-2.9,.
NC(=S)N/N=C/c1ccc2ccccc2c1,-2.5,-17.3,-1.4,-12.9,48.1*
CCCC(=O)Nc1ccc(C(=O)COC(=O)c2cc(C)oc2C)cc1,-0.9,3.1,0.9,-1.9,34.8*
COc1ccc(N=Cc2c(O)n(-c3cccc(C)n3)c(=O)c3ccccc23)cc1,-1.7,-2.4,-0.6,-2.6,32.0*
CC(CCc1ccccc1)NCC(O)COc1ccccc1 (configuration not stated),5.0,-8.7,34.8*,-30.1,55.4*
Cc1ccc([N+](=O)[O-])c(NC(=O)COC(=O)C2CC3CCCC(C2)C3=O)c1C (configuration not stated),-1.0,-11.3,0.3,-3.7,36.4*
O=C(O)c1nn(CCOc2ccc(Br)cc2)c(=O)c2ccccc12,-1.1,-1.5,1.1,7.2,18.6
O=C(CCC1N=C2c3ccccc3N=C(SCc3ccc(F)cc3)N2C1=O)NCCc1ccccc1 (configuration not stated),.,.,0.2,10.0,.
O=C(O)CCn1c(SCc2ccccc2)nc2ccccc21,-1.2,-12.2,0.2,-5.1,-0.5
CCc1c(-c2ccccc2)nc2ccccc2c1C(=O)NCCc1ccccc1,.,.,0.2,2.5,.
CCOC(=O)c1ccc(N2C(=O)c3[nH]nc(-c4ccc(OC)cc4)c3C2c2ccc(C)cc2)cc1 (configuration not stated),.,.,-0.1,17.4,.
SMILES,D2 ag-1,D2 PAM-1,D2 ag-2,D2 PAM-2,D2 antag
Cc1ccc(Nc2ncnc3c2nc2n3CCCC2)c(Br)c1,.,.,-0.2,3.8,.
CCc1ccc(-n2c(=O)c3c4c(sc3n(CC(=O)c3ccc(F)cc3)c2=O)CCC4)cc1,.,.,0.9,17.7,.
Cc1ccc(NC(=O)c2cccs2)cc1NC(=O)c1cccnc1,-1.1,76.9*,.,.,.
Cc1ccc(NC(=O)CN2C(=O)CC(c3ccc(C)c(C)c3)=Nc3ccccc32)cc1,.,.,0.9,-0.4,.
Cc1ccc(N2CC(C(=O)Nc3ccc4c(c3)OCO4)CC2=O)cc1C (configuration not stated),-1.9,-4.6,-1.7,31.4*,0.5
CCc1ccc(CNCc2c(C(=O)O)n(Cc3ccc(C)cc3)c3cc(C)ccc23)cc1,.,.,1.0,-0.7,.
CC1(C)CC(=O)C(C=NCCc2ccc(S(N)(=O)=O)cc2)=C(O)C1,-1.7,-4.2,.,.,.
CC(=O)c1c(-c2ccc(Cl)cc2Cl)noc1C,-19.2,-7.8,0.2,-11.3,30.2*
CCn1c(CC(=O)Nc2ccccc2F)nnc1SCC(=O)NC1CCCCC1,-1.8,-3.5,2.4,-0.8,-17.8
O=C(Nc1ccccc1O)c1cc2cc(Br)ccc2oc1=O,0.7,-9.0,-2.8,-3.8,-9.8
O=C(CN(c1cc(C(F)(F)F)ccc1Cl)S(=O)(=O)c1ccccc1)NCCc1ccccc1,.,.,22.9,-10.4,.
CN(C)c1ccc(/C=C/C(=O)c2ccc3c(c2)OCO3)cc1,-3.1,10.3,68.4*,-16.5,-51.6
CCn1cc(C(=O)N[C@@H](C)C(=O)OC)c(=O)c2cc3c(cc21)OCO3,-4.1,-2.7,0.9,-3.9,44.4*
CCOc1ccc(N(CC)S(=O)(=O)c2cc(Br)cc3c2N(C(C)=O)C(C)C3)cc1 (configuration not stated),.,.,0.1,10.5,.
Cc1nc2nc[nH]n2c(=O)c1NC(=O)CC12CC3CC(CC(C3)C1)C2,2.8,1.5,-0.7,31.4*!,-3.9
COc1ccccc1NC(=O)Nc1nc(C(N)C2CCCCC2)cs1 (configuration not stated),2.2,-20.3,.,.,.
COc1cccc(-c2nn(C)c3sc(C(=O)NCCCN(C)Cc4ccccc4)cc23)c1,6.7,-35.6,-2.3,-22.9,33.2*
COC(=O)CN1C(=O)N/C(=C/c2cc3c(cc2OC)OCO3)C1=O,-4.8,15.1,-0.3,35.2*,29.2
O=C(Nc1cccc([N+](=O)[O-])c1)Nc1cccc([N+](=O)[O-])c1,-9.9,-9.8,3.3,-1.9,25.4
O=C(CN1C(=O)S/C(=C\c2ccc(F)cc2)C1=O)NC1C=CS(=O)(=O)C1 (configuration not stated),-4.3,-8.3,0.0,0.3,-11.7
CCOc1ccccc1NC(=O)CSc1ncc2c(n1)-c1ccccc1N(CC)S2(=O)=O,.,.,0.0,0.9,.
COc1ccc(/C=C2\SC(N3CCc4ccccc4C3)=NC2=O)cc1OC,-0.8,-24.7,0.0,-20.4,53.1*
